Measured values taken from PubChem BioAssay (Tox21).
Results filed as inconclusive are left out. Activity calls are given as the source filed them. Unless noted, calls come from the whole dose curve; as a rule, active = well fitted curve in the direction sought with a large enough effect in the repeat runs; inconclusive = weak or mixed curves; inactive = no such curve, though single readings can be large; an effect the other way counts as inactive or inconclusive.

Key:
[1] = qHTS assay for small molecule agonists of the p53 signaling pathway (AID 651631; calls by dose curve; note: nearly all actives have a fitted effect of over 15% in size); details: HCT-116 p53RE-bla reporter, beta-lactamase FRET ratio, 16 h; series mostly up to 73.3 µM
Method in brief: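 HCT-116 cells carrying a beta-lactamase reporter under p53 response elements were dosed with compound for 16 h at 37 °C. LiveBLAzer B/G FRET substrate was then added for 2 h at room temperature, and fluorescence intensity was read to detect pathway agonism.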

[2] = qHTS assay for small molecules that induce genotoxicity in human embryonic kidney cells expressing luciferase-tagged ATAD5 (AID 651632); details: HEK293T ATAD5-luciferase induction, 16 h; series mostly up to 83.3 µM; note: nearly all actives have a fitted effect of over 15% in size
Method in brief: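 Genotoxicity read-out via ATAD5-luciferase: HEK293T cells, 16 hr compound incubation at 37C, Amplite detection.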

[3] = qHTS assay for small molecule agonists of the p53 signaling pathway - cell viability (AID 651633; calls by dose curve; note: nearly all actives have a fitted effect of over 30% in size); details: p53RE-bla HCT-116 viability, ATP luminescence, 16 h; series mostly up to 83.3 µM
Method in brief: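 Viability counter-read: CellTiter-Glo luminescence (30 min, room temperature) in the same p53RE-bla plates. These plates had been exposed to compounds for 16 h at 37 C.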

[4] = qHTS assay for small molecules that induce genotoxicity in human embryonic kidney cells expressing luciferase-tagged ATAD5 - cell viability (AID 651634; calls by dose curve; note: nearly all actives have a fitted effect of over 25% in size); details: HEK293T ATAD5-luc cells viability, CellTiter-Fluor, 15.5 h; series mostly up to 83.3 µM
Method in brief: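 Live-cell protease activity (CellTiter-Fluor, fluorescence) indicates viability. HEK293T cells with luciferase-tagged ATAD5; 15.5 hr compound treatment at 37C.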

[5] = qHTS assay for small molecule disruptors of the mitochondrial membrane potential - cell viability (AID 720634; calls by dose curve;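 note: human HepG2 liver cancer cells; nearly all actives have a fitted effect of over 20% in size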); details: HepG2 viability, ATP luminescence (CellTiter-Glo), 1 h; series mostly up to 83.2 µM
Method in brief: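 Human hepatoma HepG2 cells were treated for 1 hr with test chemicals, then given m-MPI dye and CellTiter-Glo. Cell viability reflects luminescence proportional to cellular ATP.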

[6] = qHTS assay to test for compound auto fluorescence at 590 nm (red) in HepG2 cells (AID 720674); details: HepG2 autofluorescence, red 540/590 nm, 1 h; series mostly up to 46 µM
Method in brief: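 Red autofluorescence (Ex/Em 540/590 nm, Rose Bengal sodium equivalents) was measured in HepG2 cells, 2,000 per well in MEM plus 10% FBS, plated overnight at 37 C. Readings were taken 1 hr after adding 23 nL compound or DMSO, at 37 C and 5% CO2.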

[7] = qHTS assay to test for compound auto fluorescence at 535 nm (green) in HepG2 cells (AID 720675); details: green autofluorescence 485/535 nm, 1 h; series mostly up to 46 µM
[8] = qHTS assay to test for compound auto fluorescence at 460 nm (blue) in HEK293 cells (AID 720678); details: blue autofluorescence 405/460 nm; series mostly up to 46 µM
Method in brief: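 HEK293, 2,000 cells/well, 10% dialyzed FBS; attach 4-5 hr 37C; pin compound or DMSO; o/n 37C/5% CO2; fluorescence 405/460 nm; triamterene-equivalent units.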

[9] = qHTS assay to test for compound auto fluorescence at 590 nm (red) in HEK293 cells (AID 720679); details: red autofluorescence 540/590 nm; series mostly up to 46 µM
Method in brief: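 Intensity at 540nm excitation and 590nm emission is reported as Rose Bengal sodium-equivalent autofluorescence. Measurements followed overnight exposure (37C, 5% CO2) of HEK293 cells, 2,000 per well, to 23 nL compound.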

[10] = qHTS assay to test for compound auto fluorescence at 535 nm (green) in HEK293 cells (AID 720680); details: green autofluorescence 485/535 nm; series mostly up to 46 µM
[11] = qHTS assay to test for compound auto fluorescence at 535 nm (green) in HEK293 cell free culture (AID 720682); details: cell-free medium, green autofluorescence 485/535 nm; series mostly up to 46 µM
Method in brief: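 Green-label autofluorescence (485 nm excitation, 535 nm emission) measured on compound added to cell-free culture medium (DMEM, 10% FBS). Output is expressed relative to fluorescein.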

[12] = qHTS assay to test for compound auto fluorescence at 590 nm (red) in HEK293 cell free culture (AID 720683); details: cell-free medium autofluorescence, Ex540/Em590 red; series mostly up to 46 µM
Method in brief: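 Red-channel autofluorescence of compounds in culture medium (DMEM, 10% FBS), no cells, measured at 540/590 nm. Rose Bengal sodium is the reference fluorophore for equivalence.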

[13] = qHTS assay to test for compound auto fluorescence at 590 nm (red) in HepG2 cell free culture (AID 720684); details: cell-free medium autofluorescence, red 540/590 nm; series mostly up to 46 µM
Method in brief: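 Plate contents were MEM with 10% FBS plus test compound or DMSO, no cells. Fluorescence was recorded with 540 nm excitation and 590 nm emission.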

[14] = qHTS assay to test for compound auto fluorescence at 460 nm (blue) in HepG2 cell free culture (AID 720685); details: Cell-free culture medium, blue autofluorescence 405/460 nm; series mostly up to 46 µM
Method in brief: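 Compound (23 nL) or DMSO pinned into cell-free MEM with 10% FBS; blue fluorescence read at 405/460 nm excitation/emission, expressed as auto-fluorescence equivalency to triamterene.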

[15] = qHTS assay to test for compound auto fluorescence at 535 nm (green) in HepG2 cell free culture (AID 720686); details: Cell-free medium, green autofluorescence 485/535 nm; series mostly up to 46 µM
[16] = qHTS assay to test for compound auto fluorescence at 460 nm (blue) in HepG2 cells (AID 720687); details: autofluorescence 405/460 nm, 1 h; series mostly up to 46 µM
Method in brief: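 Blue-channel autofluorescence (Ex/Em 405/460 nm, triamterene-equivalent) was measured after 1 hr compound exposure at 37 C, 5% CO2. Cells were HepG2, plated overnight at 37 C in MEM plus 10% FBS.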

[17] = qHTS assay to identify small molecule antagonists of the glucocorticoid receptor (GR) signaling pathway - cell viability counter screen (AID 720693); details: GR-bla HeLa viability, CellTiter-Glo luminescence, 18 h, with 5 nM dexamethasone present; series mostly up to 58.5 µM; note: nearly all actives have a fitted effect of over 55% in size
[18] = qHTS assay for identifying genotoxic compounds that show differential cytotoxicity against isogenic chicken DT40 cell lines with known DNA damage response pathways - wild type cell line (AID 743012); details: DT40 wild type chicken cells viability, CellTiter-Glo, 40 h; series mostly up to 68.4 µM; note: nearly all actives have a fitted effect of over 60% in size
Method in brief: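 Quantitative HTS on parental DT40 cells: 40 h compound treatment at 37 C/5% CO2, with viability then determined by CellTiter-Glo luminescence. Values serve as the DNA repair-proficient reference for differential cytotoxicity.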

[19] = qHTS assay for identifying genotoxic compounds that show differential cytotoxicity against isogenic chicken DT40 cell lines with known DNA damage response pathways - Rev3 mutant cell line (AID 743014); details: chicken DT40 Rev3-/- viability, CellTiter-Glo, 40 h; series mostly up to 68.4 µM; note: nearly all actives have a fitted effect of over 55% in size
[20] = qHTS assay for identifying genotoxic compounds that show differential cytotoxicity against isogenic chicken DT40 cell lines with known DNA damage response pathways - Rad54/Ku70 mutant cell line (AID 743015); details: DT40 Rad54/Ku70 mutant viability, CellTiter-Glo, 40 h; series mostly up to 66.8 µM; note: nearly all actives have a fitted effect of over 60% in size
[21] = qHTS assay to identify small molecule antagonists of the androgen receptor (AR) signaling pathway using the MDA cell line - cell viability counter screen (AID 743041; note: nearly all actives have a fitted effect of over 45% in size); details: MDA-kb2 viability, CellTiter-Fluor, 16 h, cells co-treated with R1881 androgen agonist; series mostly up to 70.3 µM
Method in brief: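 R1881-driven MDA-kb2 AR-luc cells, 3,000/well, were dosed with library compounds for 16 h; cell health came from CellTiter-Fluor fluorescence in the reporter wells.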

[22] = qHTS assay to identify small molecule antagonists of the thyroid receptor (TR) signaling pathway - cell viability counter screen (AID 743064); details: GH3.TRE-Luc viability, CellTiter-Fluor, 24 h; series mostly up to 70.3 µM; note: nearly all actives have a fitted effect of over 50% in size
Method in brief: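 GH3.TRE-Luc rat pituitary cells dosed after 4 hr plating, co-stimulated with T3 at 1 nM final, incubated 23.5 h at 37 C. Viability measured in the same wells by CellTiter-Fluor fluorescence after 30 min further at 37 C.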

[23] = qHTS assay to identify small molecule antagonists of the thyroid receptor (TR) signaling pathway (AID 743065); details: GH3.TRE-Luc, T3-stimulated luciferase inhibition, 23.5 h; series mostly up to 70.3 µM; note: nearly all actives have a fitted effect of over 55% in size
Method in brief: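 Antagonism measured as loss of luciferase signal in GH3 cells stably carrying a TRE-luciferase reporter, co-treated with compound and T3 (1 nM final) for 23.5 h at 37 C. Viability was read in the same well by CellTiter-Fluor.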

[24] = tested on: thyroid hormone receptor (rat, GH3 cells); assay: qHTS assay to identify small molecule agonists of the thyroid receptor (TR) signaling pathway (AID 743066; calls by dose curve); details: GH3.TRE-Luc cells, TR agonist luciferase, 24 h; series mostly up to 83.9 µM
[25] = target: Estrogen receptor (Homo sapiens) (UniProt P03372); assay: qHTS assay to identify small molecule antagonists of the estrogen receptor alpha (ER-alpha) signaling pathway (AID 743069; active = well fitted curve in the direction sought with a large enough effect in the signal ratio in the repeat runs, not every such curve was filed as active; the % refers to the signal ratio); details: HEK293 ER-alpha-UAS-bla, beta-lactamase ratio, antagonist mode; series mostly up to 69.4 µM
Sequence of Estrogen receptor (Homo sapiens) (P03372 whole entry, looked up): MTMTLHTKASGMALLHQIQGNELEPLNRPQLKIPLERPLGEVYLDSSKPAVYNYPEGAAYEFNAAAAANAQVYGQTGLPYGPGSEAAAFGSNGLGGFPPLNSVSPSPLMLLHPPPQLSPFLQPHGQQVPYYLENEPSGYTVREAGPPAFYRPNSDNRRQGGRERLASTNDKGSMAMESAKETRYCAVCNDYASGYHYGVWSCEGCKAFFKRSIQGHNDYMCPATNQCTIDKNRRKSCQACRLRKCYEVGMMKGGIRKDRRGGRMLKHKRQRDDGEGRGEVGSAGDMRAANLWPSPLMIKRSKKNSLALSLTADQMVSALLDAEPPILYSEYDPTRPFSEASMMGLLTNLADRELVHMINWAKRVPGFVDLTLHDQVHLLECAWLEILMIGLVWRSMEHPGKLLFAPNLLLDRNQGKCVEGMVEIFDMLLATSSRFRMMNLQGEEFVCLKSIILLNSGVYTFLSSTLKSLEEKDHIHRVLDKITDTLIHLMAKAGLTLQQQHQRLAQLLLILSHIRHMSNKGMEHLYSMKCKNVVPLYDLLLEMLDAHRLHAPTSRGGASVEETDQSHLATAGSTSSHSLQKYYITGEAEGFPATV
Method in brief: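 Compound effects are measured against 17beta-estradiol stimulation in HEK293 cells with a UAS-controlled beta-lactamase reporter for ER-alpha. Exposure lasts 18 hr at 37C; LiveBLAzer B/G FRET substrate follows for 2 hr at room temperature.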

[26] = target: Estrogen receptor (Homo sapiens) (UniProt P03372); assay: qHTS assay to identify small molecule agonists of the estrogen receptor alpha (ER-alpha) signaling pathway (AID 743075; calls by dose curve); details: HEK293 ER-alpha-UAS-bla, beta-lactamase FRET ratio, 18 h; series mostly up to 70.1 µM
[27] = target: Estrogen receptor (Homo sapiens) (UniProt P03372); assay: qHTS assay to identify small molecule agonists of the estrogen receptor alpha (ER-alpha) signaling pathway using the BG1 cell line (AID 743079); details: BG1Luc4E2 cells, ERE-luciferase agonist, 22 h; series mostly up to 70.3 µM; note: nearly all actives have a fitted effect of over 20% in size
[28] = qHTS assay to identify small molecule antagonists of the estrogen receptor alpha (ER-alpha) signaling pathway using the BG1 cell line (AID 743080; calls by dose curve;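 note: BG1 cells stimulated with 17beta-estradiol alongside compound; nearly all actives have a fitted effect of over 25% in size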); details: BG1Luc4E2 ERE-luciferase antagonist mode, luminescence; series mostly up to 70.3 µM
Method in brief: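 BG1Luc4E2, endogenous ER-alpha, 4xERE-luc; 5 d charcoal-stripped FBS, phenol red free; 24 h plating; cpd + 17beta-estradiol 21.5 h, 37 C/5% CO2; CellTiter-Fluor viability 30 min, then ONE-Glo luciferase 30 min RT.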

[29] = target: Aromatase (Homo sapiens) (UniProt P11511); assay: qHTS assay to identify aromatase inhibitors (AID 743083); details: MCF-7 aro ERE, testosterone-driven ERE luciferase, 24 h; series mostly up to 70.3 µM; note: nearly all actives have a fitted effect of over 55% in size
Sequence of Aromatase (Homo sapiens) (P11511 whole entry, looked up): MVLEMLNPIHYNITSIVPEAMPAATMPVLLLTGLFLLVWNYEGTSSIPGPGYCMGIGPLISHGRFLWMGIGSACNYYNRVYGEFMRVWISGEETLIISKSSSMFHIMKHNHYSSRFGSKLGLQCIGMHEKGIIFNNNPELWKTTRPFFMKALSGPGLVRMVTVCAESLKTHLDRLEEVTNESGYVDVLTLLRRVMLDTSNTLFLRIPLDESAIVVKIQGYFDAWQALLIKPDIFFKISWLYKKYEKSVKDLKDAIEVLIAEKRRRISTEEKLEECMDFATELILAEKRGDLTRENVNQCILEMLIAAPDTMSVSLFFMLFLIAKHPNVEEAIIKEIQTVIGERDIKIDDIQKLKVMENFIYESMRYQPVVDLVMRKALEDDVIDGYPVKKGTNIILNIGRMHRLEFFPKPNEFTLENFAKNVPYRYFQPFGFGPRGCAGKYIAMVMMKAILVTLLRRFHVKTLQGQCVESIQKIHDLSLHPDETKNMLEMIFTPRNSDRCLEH

[30] = qHTS assay to identify aromatase inhibitors - cell viability counter screen (AID 743084); details: MCF-7 aro ERE viability, CellTiter-Fluor, 24 h; series mostly up to 70.3 µM
[31] = qHTS assay to identify small molecule that activate the aryl hydrocarbon receptor (AhR) signaling pathway - cell viability counter screen (AID 743086); details: HepG2-AhR-luc viability, CellTiter-Fluor, 24 h; series mostly up to 70.3 µM;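 note: HepG2 liver cells carrying the AhR DRE luciferase reporter; nearly all actives have a fitted effect of over 45% in size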
Method in brief: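 Cytotoxicity counter screen: CellTiter-Fluor signal (30 min, 37 C) in 4000 HepG2 cells/well carrying the DRE-luciferase reporter, following 24 h compound exposure at 37 C.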

[32] = target: Peroxisome proliferator-activated receptor gamma (Homo sapiens) (UniProt P37231); assay: qHTS assay to identify small molecule agonists of the peroxisome proliferator-activated receptor gamma (PPARg) signaling pathway (AID 743094; active = well fitted activation curve with a large enough effect in the signal ratio in the repeat runs, not every such curve was filed as active; the % refers to the signal ratio); details: HEK293H PPARg-UAS-bla, beta-lactamase FRET ratio, 17 h; series mostly up to 57 µM
Sequence of Peroxisome proliferator-activated receptor gamma (Homo sapiens) (P37231 whole entry, looked up): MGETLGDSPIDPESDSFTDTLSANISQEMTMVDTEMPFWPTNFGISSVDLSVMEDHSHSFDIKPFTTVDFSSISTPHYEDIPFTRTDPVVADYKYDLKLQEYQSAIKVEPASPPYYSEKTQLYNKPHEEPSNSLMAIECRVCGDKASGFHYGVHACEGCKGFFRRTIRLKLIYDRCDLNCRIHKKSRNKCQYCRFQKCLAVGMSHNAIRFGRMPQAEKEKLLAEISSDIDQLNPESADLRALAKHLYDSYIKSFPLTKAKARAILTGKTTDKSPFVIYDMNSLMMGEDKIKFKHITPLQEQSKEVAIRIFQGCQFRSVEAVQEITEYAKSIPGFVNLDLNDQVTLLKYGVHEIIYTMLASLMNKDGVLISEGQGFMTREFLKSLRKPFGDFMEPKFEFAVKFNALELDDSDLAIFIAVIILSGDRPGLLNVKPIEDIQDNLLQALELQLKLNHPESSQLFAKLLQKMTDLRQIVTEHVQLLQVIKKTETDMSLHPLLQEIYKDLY
Method in brief: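 Stably transfected HEK293H cells (GeneBLAzer PPARg UAS-bla) were incubated with test substances for 17 h at 37C after a 5 h pre-incubation; beta-lactamase activity was then detected by FRET substrate fluorescence.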

Measured: Potency

Clc1ccc([C@@H]2C[C@H]3CC[C@@H]2N3)cn1
inactive: all assays above
